# In publication PMC7862700, “An all-to-all approach to the identification of sequence-specific readers for epigenetic DNA modifications on cytosine”:
# Legend:
# Test in all cases: DAPPL (digital affinity profiling via proximity ligation, sequencing); 10 mM Tris-HCl pH 7.5, 50 mM NaCl, 1 mM DTT, 4% glycerol, room temperature, 30 min; GST-TFs on glutathione beads, 16-mer random dsDNA library, 0.1% formaldehyde crosslink after washing; high values mean tight binding
# FEV = molecular target: T1, FEV (Homo sapiens, UniProt Q99581 1-238); conditions: protein: recombinant; tags: N-terminal GST; dsDNA, one strand shown
# T1 sequence: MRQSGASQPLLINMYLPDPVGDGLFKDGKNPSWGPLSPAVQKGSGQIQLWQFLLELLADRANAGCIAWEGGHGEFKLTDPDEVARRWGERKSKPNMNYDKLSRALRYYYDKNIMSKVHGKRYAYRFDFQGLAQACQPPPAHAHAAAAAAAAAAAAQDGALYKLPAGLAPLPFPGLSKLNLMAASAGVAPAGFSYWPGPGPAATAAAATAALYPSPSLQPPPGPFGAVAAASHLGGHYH
# Method in brief: (§1)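 Yeast served to express human transcription factors as GST fusions, which were then captured on glutathione beads and labelled with DNA barcodes. Pooled with a tag-only sample, they were incubated with 200 nmole of a 16-mer random double-stranded DNA library for 30 min at room temperature in Tris/NaCl/DTT/glycerol buffer, washed, crosslinked with 0.1% formaldehyde, ligated by proximity, amplified by PCR and sequenced. Dividing each hexamer's read frequency for a factor by its frequency for the tag-only sample gives the binding signal.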
# ETV5 = ETV5 (Homo sapiens, UniProt P41161 1-510); conditions: protein: recombinant; tags: N-terminal GST; dsDNA, one strand shown
# Sequence of ETV5 (P41161 whole entry): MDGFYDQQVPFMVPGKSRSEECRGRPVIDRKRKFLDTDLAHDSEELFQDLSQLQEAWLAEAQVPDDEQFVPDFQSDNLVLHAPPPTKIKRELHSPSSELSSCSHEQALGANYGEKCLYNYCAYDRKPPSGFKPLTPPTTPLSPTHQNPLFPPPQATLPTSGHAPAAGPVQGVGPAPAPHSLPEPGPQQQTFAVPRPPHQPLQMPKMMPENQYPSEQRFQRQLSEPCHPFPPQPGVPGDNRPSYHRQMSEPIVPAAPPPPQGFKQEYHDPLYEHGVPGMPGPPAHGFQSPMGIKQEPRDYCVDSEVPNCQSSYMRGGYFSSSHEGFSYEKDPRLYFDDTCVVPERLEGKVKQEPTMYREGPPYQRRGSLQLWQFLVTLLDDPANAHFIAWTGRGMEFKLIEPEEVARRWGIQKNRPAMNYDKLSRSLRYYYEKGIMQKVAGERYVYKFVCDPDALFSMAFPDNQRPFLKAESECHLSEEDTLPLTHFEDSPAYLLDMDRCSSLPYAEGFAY
# Method in brief: as §1
# HSF1 = HSF1 (Homo sapiens, UniProt Q00613 1-529); conditions: protein: recombinant; tags: N-terminal GST; chain copies: 3; dsDNA, one strand shown
# Sequence of HSF1 (Q00613 whole entry): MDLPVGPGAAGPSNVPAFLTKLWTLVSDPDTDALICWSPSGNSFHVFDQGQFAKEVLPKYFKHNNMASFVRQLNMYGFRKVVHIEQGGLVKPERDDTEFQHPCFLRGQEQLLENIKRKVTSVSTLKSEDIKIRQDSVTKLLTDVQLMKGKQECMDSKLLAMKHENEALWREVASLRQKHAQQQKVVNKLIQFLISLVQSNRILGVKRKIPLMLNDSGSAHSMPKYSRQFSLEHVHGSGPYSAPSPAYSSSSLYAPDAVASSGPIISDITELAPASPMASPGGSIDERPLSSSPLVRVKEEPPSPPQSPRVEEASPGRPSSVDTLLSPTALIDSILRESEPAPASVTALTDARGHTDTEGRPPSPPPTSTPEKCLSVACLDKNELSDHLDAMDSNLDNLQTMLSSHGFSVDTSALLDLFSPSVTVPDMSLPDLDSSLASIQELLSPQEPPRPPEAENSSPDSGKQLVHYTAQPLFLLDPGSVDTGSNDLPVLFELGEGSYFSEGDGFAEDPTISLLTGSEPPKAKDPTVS
# Method in brief: as §1
# SPIC = molecular target: T2, SPIC (Homo sapiens, UniProt Q8N5J4 1-248); conditions: protein: recombinant; tags: N-terminal GST; dsDNA, one strand shown
# T2 sequence: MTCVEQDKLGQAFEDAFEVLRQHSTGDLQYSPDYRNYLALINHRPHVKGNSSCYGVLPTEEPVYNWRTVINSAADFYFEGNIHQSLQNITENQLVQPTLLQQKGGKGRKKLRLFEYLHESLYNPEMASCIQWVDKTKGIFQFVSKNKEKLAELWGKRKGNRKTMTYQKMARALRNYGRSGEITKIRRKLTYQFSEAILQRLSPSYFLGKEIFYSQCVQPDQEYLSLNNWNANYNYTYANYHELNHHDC
# Method in brief: as §1
# ELF4 = ELF4 (Homo sapiens, UniProt Q99607 1-663); conditions: protein: recombinant; tags: N-terminal GST; dsDNA, one strand shown
# Sequence of ELF4 (Q99607 whole entry): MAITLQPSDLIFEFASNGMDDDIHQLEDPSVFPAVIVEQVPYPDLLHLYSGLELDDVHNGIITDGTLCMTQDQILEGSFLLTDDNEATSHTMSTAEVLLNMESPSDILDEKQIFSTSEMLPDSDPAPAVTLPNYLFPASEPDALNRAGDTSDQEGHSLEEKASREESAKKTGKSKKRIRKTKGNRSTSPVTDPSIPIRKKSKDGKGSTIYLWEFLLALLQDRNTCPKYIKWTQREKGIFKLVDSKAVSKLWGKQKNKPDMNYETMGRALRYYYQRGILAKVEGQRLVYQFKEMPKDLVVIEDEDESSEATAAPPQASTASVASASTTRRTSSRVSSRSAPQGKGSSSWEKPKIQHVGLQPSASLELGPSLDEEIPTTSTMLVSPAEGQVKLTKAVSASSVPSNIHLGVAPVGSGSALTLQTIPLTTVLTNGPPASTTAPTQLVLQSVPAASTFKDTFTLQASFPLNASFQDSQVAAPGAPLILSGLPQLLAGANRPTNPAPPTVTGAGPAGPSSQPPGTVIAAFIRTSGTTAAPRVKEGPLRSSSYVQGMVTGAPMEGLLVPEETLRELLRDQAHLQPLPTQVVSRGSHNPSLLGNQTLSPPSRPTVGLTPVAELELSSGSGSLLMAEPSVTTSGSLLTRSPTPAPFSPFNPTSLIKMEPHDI
# Method in brief: as §1
# ELK4 = molecular target: T3, ELK4 (Homo sapiens, UniProt P28324-2 1-405); conditions: protein: recombinant; tags: N-terminal GST; dsDNA, one strand shown
# T3 sequence: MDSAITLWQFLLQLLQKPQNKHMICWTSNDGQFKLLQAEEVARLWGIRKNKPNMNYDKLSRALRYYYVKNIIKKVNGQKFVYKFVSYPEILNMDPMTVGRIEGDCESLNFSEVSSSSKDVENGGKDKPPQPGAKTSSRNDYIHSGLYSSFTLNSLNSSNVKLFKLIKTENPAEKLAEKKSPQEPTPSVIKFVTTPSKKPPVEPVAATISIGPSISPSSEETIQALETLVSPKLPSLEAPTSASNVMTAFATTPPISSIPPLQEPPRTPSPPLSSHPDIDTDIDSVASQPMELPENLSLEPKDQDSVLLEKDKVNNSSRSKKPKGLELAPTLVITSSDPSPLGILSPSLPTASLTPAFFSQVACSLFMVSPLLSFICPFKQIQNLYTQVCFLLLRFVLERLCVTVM
# Method in brief: as §1
# ETV2 = molecular target: T4, ETV2 (Homo sapiens, UniProt O00321 1-342); conditions: protein: recombinant; tags: N-terminal GST; dsDNA, one strand shown
# T4 sequence: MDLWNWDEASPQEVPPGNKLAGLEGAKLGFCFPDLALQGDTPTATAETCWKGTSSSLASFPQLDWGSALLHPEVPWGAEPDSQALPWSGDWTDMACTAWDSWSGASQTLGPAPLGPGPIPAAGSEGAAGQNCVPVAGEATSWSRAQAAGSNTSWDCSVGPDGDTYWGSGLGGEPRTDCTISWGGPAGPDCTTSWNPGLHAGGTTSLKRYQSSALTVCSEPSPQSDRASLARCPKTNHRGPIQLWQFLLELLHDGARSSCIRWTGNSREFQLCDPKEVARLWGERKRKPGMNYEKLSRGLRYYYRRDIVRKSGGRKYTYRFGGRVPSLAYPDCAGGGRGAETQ
# Method in brief: as §1
# ELF3 = molecular target: T5, ELF3 (Homo sapiens, UniProt P78545 1-371); conditions: protein: recombinant; tags: N-terminal GST; dsDNA, one strand shown
# T5 sequence: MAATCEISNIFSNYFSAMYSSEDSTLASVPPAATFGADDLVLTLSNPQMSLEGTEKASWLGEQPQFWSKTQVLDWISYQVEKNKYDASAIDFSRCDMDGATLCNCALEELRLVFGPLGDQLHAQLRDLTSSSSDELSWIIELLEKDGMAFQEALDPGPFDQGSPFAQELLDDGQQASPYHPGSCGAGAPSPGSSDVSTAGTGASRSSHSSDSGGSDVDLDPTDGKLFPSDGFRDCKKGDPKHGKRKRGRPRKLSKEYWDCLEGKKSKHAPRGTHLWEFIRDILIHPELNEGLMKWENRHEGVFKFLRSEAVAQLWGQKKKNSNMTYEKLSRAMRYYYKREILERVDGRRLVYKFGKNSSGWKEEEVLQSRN
# Method in brief: as §1
# CRX = CRX (Homo sapiens, UniProt O43186 1-299); conditions: protein: recombinant; tags: N-terminal GST; dsDNA, one strand shown
# Sequence of CRX (O43186 whole entry): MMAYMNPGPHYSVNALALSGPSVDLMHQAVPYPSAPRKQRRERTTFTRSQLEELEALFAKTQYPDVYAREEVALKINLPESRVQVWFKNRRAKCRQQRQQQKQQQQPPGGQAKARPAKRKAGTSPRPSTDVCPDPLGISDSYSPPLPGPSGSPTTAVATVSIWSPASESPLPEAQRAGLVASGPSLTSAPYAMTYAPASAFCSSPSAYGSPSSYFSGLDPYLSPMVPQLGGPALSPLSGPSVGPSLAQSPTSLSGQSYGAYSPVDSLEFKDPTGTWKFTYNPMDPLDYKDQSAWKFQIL
# Method in brief: as §1
# ETV1 = ETV1 (Homo sapiens, UniProt P50549 1-477); conditions: protein: recombinant; tags: N-terminal GST; dsDNA, one strand shown
# Sequence of ETV1 (P50549 whole entry): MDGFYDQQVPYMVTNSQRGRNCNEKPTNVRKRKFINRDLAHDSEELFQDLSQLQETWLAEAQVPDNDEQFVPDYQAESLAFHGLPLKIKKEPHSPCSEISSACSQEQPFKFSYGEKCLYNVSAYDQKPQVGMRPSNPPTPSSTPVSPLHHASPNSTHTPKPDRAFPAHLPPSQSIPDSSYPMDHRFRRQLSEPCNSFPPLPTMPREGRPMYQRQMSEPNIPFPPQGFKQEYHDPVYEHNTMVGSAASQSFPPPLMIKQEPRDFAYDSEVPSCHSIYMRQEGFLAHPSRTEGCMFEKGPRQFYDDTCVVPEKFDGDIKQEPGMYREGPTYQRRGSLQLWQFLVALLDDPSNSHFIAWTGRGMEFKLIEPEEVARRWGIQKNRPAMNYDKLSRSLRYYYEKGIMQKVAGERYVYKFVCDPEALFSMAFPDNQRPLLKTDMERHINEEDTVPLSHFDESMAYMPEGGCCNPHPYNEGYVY
# Method in brief: as §1
# ERF = molecular target: T6, ERF (Homo sapiens, UniProt P50548 1-548); conditions: protein: recombinant; tags: N-terminal GST; dsDNA, one strand shown
# T6 sequence: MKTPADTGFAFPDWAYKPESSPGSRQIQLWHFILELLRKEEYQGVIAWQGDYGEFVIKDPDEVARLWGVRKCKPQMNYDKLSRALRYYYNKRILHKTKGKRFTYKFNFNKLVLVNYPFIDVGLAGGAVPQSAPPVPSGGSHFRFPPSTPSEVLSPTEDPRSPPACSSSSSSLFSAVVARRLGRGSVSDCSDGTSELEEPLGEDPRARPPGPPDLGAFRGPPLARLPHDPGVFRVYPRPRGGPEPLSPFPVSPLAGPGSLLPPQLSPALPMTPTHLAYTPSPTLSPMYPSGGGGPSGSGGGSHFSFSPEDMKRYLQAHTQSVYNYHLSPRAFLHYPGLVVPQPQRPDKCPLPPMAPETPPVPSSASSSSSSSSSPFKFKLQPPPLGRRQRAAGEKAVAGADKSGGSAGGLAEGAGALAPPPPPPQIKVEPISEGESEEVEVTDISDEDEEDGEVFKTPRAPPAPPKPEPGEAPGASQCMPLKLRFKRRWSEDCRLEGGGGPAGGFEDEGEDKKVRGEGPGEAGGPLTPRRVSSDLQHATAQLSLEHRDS
# Method in brief: as §1
# ETV3L = molecular target: T7, ETV3L (Homo sapiens, UniProt Q6ZN32 1-361); conditions: protein: recombinant; tags: N-terminal GST; dsDNA, one strand shown
# T7 sequence: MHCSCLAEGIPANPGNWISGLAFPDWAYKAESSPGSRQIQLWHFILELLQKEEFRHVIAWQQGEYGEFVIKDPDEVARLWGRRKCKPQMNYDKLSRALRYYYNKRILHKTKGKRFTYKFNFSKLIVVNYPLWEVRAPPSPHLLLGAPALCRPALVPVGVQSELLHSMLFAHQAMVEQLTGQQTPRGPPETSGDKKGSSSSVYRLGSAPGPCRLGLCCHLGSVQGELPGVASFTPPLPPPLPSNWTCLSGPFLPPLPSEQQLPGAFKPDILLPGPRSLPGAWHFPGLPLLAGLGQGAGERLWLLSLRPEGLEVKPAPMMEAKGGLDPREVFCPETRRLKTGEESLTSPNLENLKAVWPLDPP
# Method in brief: as §1
# ETS2 = molecular target: T8, ETS2 (Homo sapiens, UniProt P15036 1-469); conditions: protein: recombinant; tags: N-terminal GST; dsDNA, one strand shown
# T8 sequence: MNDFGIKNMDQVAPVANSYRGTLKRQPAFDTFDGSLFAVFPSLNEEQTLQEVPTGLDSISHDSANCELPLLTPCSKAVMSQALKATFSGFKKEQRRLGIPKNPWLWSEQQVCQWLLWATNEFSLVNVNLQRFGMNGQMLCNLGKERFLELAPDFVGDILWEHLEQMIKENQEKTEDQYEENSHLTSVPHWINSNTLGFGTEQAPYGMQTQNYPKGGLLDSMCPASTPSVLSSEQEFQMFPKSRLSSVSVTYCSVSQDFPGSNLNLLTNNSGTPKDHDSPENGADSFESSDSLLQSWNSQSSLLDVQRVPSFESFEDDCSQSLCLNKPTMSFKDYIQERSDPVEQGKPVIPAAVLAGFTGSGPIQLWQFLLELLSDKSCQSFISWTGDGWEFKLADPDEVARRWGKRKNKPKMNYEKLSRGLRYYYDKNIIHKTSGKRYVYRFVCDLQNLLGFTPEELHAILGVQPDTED
# Method in brief: as §1
# SPDEF = molecular target: T9, SPDEF (Homo sapiens, UniProt O95238 1-335); conditions: protein: recombinant; tags: N-terminal GST; dsDNA, one strand shown
# T9 sequence: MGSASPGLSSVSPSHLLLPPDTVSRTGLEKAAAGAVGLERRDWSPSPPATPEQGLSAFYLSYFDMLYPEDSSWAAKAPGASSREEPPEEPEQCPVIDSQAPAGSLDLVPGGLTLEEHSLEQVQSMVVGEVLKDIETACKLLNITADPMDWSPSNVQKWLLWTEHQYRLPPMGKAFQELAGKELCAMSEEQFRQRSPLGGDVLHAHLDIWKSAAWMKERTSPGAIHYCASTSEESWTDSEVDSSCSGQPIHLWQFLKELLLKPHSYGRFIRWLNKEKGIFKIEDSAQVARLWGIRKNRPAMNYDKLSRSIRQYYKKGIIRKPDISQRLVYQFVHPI
# Method in brief: as §1
# ETV7 = molecular target: T10, ETV7 (Homo sapiens, UniProt Q9Y603 1-341); conditions: protein: recombinant; tags: N-terminal GST; dsDNA, one strand shown
# T10 sequence: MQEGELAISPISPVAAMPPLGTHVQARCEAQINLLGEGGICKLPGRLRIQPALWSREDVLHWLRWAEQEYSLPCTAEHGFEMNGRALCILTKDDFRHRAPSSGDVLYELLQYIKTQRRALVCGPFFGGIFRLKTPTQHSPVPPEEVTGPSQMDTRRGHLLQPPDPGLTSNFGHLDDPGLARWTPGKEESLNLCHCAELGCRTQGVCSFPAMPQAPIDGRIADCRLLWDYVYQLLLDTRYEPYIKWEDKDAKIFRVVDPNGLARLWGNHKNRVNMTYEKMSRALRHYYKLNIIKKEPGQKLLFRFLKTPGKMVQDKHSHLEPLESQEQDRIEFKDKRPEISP
# Method in brief: as §1
# ELF5 = molecular target: T11, ELF5 (Homo sapiens, UniProt Q9UKW6-2 1-255); conditions: protein: recombinant; tags: N-terminal GST; dsDNA, one strand shown
# T11 sequence: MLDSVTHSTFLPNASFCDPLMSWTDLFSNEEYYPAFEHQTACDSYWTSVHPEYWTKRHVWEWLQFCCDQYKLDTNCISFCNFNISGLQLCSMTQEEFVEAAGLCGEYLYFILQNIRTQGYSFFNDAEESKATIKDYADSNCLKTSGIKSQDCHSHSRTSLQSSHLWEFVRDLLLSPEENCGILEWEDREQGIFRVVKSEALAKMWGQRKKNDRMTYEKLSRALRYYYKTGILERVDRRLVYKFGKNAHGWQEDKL
# Method in brief: as §1
# ETV3 = molecular target: T12, ETV3 (Homo sapiens, UniProt P41162-2 1-143); conditions: protein: recombinant; tags: N-terminal GST; dsDNA, one strand shown
# T12 sequence: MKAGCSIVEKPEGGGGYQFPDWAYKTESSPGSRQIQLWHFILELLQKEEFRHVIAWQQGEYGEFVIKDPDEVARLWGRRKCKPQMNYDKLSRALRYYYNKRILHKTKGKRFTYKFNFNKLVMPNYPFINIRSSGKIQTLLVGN
# Method in brief: as §1
# ETV6 = ETV6 (Homo sapiens, UniProt P41212 1-452); conditions: protein: recombinant; tags: N-terminal GST; dsDNA, one strand shown
# Sequence of ETV6 (P41212 whole entry): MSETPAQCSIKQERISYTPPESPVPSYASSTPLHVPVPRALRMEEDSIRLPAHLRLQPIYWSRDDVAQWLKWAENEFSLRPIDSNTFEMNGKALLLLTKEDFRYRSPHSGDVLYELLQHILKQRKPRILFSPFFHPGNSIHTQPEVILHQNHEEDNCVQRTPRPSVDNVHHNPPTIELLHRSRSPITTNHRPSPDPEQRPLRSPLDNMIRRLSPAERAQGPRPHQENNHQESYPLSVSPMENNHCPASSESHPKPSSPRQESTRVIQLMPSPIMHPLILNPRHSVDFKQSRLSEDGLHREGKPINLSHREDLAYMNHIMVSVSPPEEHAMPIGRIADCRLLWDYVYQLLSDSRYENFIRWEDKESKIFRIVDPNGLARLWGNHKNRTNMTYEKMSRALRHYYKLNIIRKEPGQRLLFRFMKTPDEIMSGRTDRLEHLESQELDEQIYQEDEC
# Method in brief: as §1
sequence,measurement,setting,value
ATTCAA,binding signal,FEV,"1.27 fold enrichment (6-mer frequency, TF over GST control)"
same,binding signal,ETV5,"1.32 fold enrichment (6-mer frequency, TF over GST control)"
same,binding signal,HSF1,"1.32 fold enrichment (6-mer frequency, TF over GST control)"
same,binding signal,SPIC,"1.32 fold enrichment (6-mer frequency, TF over GST control)"
same,binding signal,ELF4,"1.34 fold enrichment (6-mer frequency, TF over GST control)"
same,binding signal,ELK4,"1.39 fold enrichment (6-mer frequency, TF over GST control)"
same,binding signal,ETV2,"1.38 fold enrichment (6-mer frequency, TF over GST control)"
same,binding signal,ELF3,"1.38 fold enrichment (6-mer frequency, TF over GST control)"
same,binding signal,CRX,"1.36 fold enrichment (6-mer frequency, TF over GST control)"
same,binding signal,ETV1,"1.32 fold enrichment (6-mer frequency, TF over GST control)"
same,binding signal,ERF,"1.38 fold enrichment (6-mer frequency, TF over GST control)"
same,binding signal,ETV3L,"1.34 fold enrichment (6-mer frequency, TF over GST control)"
same,binding signal,ETS2,"1.36 fold enrichment (6-mer frequency, TF over GST control)"
same,binding signal,SPDEF,"1.31 fold enrichment (6-mer frequency, TF over GST control)"
same,binding signal,ETV7,"1.19 fold enrichment (6-mer frequency, TF over GST control)"
same,binding signal,ELF5,"1.24 fold enrichment (6-mer frequency, TF over GST control)"
same,binding signal,ETV3,"1.37 fold enrichment (6-mer frequency, TF over GST control)"
same,binding signal,ETV6,"1.33 fold enrichment (6-mer frequency, TF over GST control)"
